Assay results as given in PubChem BioAssay AID1159580 (chemical genetic matrix, 2015).
In all, about 5,500 compounds went through this assay and about 2,000 (36%) were called active. Roughly 18% stayed inconclusive and do not appear here. No stated cut-off is given here; in the data, active means normalized growth mostly below about 0.91 (no sharp cut-off); inconclusive means no clear call, values can overlap the other calls; inactive means mostly above about 0.92. The list shows a part of the results.

Experiment: chemical genetic growth profiling, strain panel (AID 1159580);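 further: tested at 20 µM; growth read once vehicle control cultures reached saturation at 30 °C; 1 = growth at the plate median or of vehicle wells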
Details: growth OD

Measured: normalized growth

CC(=O)O[C@H]1C[C@@]2(C)[C@H](c3ccoc3)OC(=O)[C@H]3O[C@]32[C@@]2(C)C1[C@]1(C)C(C[C@H]2OC(C)=O)C(C)(C)[C@H](OC(C)=O)C[C@@H]1OC(C)=O (some centres undefined)
inactive: S. cerevisiae deletion strains, locus YJL168C, strain set2, stronger effect = lower value 0.99 | S. cerevisiae deletion strains, locus YJL187C, strain SWE1 (second series), stronger effect = lower value 0.976 | S. cerevisiae deletion strains, locus YJR043C, strain POL32, stronger effect = lower value 0.974 | S. cerevisiae deletion strains, locus YKL009W, strain mrt4, stronger effect = lower value 0.912 | S. cerevisiae deletion strains, locus YKL068W, stronger effect = lower value 0.978 | S. cerevisiae deletion strains, locus YKL085W, strain MDH1 (second series), stronger effect = lower value 0.973 | S. cerevisiae deletion strains, locus YKL085W, strain MDH1, stronger effect = lower value 0.973 | S. cerevisiae deletion strains, locus YKL160W, strain elf1, stronger effect = lower value 1.05 | S. cerevisiae deletion strains, locus YKR001C, strain vps1, stronger effect = lower value 0.982 | S. cerevisiae deletion strains, locus YKR026C, strain gcn3, stronger effect = lower value 0.978 | S. cerevisiae deletion strains, locus YKR091W, strain srl3, stronger effect = lower value 0.995 | S. cerevisiae deletion strains, locus YLL001W, strain dnm1, stronger effect = lower value 0.977 | S. cerevisiae deletion strains, locus YLL026W, stronger effect = lower value 0.974 | S. cerevisiae deletion strains, locus YLL041C, strain sdh2, stronger effect = lower value 0.998 | S. cerevisiae deletion strains, locus YLR027C, strain aat2, stronger effect = lower value 0.965 | S. cerevisiae deletion strains, locus YLR039C, strain RIC1, stronger effect = lower value 0.959 | S. cerevisiae deletion strains, locus YLR058C, strain SHM2, stronger effect = lower value 0.978 | S. cerevisiae deletion strains, locus YLR102C, strain apc9, stronger effect = lower value 0.979 | S. cerevisiae deletion strains, locus YLR221C, strain rsa3, stronger effect = lower value 0.987 | S. cerevisiae deletion strains, locus YLR258W, strain gsy2, stronger effect = lower value 1.02 | S. cerevisiae deletion strains, locus YLR262C, strain YPT6 (second series), stronger effect = lower value 1.03 | S. cerevisiae deletion strains, locus YLR268W, strain sec22, stronger effect = lower value 0.975 | S. cerevisiae deletion strains, locus YLR320W, strain mms22, stronger effect = lower value 0.999 | S. cerevisiae deletion strains, locus YLR342W, strain FKS1, stronger effect = lower value 0.995 | S. cerevisiae deletion strains, locus YLR357W, strain rsc2, stronger effect = lower value 1.01 | S. cerevisiae deletion strains, locus YLR370C, strain arc18, stronger effect = lower value 0.961 | S. cerevisiae deletion strains, locus YLR371W, strain rom2, stronger effect = lower value 0.982 | S. cerevisiae deletion strains, locus YLR384C, strain iki3, stronger effect = lower value 1.01 | S. cerevisiae deletion strains, locus YLR418C, strain cdc73, stronger effect = lower value 1.01 | S. cerevisiae deletion strains, locus YML016C, strain PPZ1, stronger effect = lower value 0.984 | S. cerevisiae deletion strains, locus YML032C, strain rad52, stronger effect = lower value 0.977 | S. cerevisiae deletion strains, locus YML120C, strain ndi1, stronger effect = lower value 1.02 | S. cerevisiae deletion strains, locus YML124C, strain tub3, stronger effect = lower value 0.993 | S. cerevisiae deletion strains, locus YMR058W, strain fet3, stronger effect = lower value 0.988 | S. cerevisiae deletion strains, locus YMR078C, strain ctf18, stronger effect = lower value 0.955 | S. cerevisiae deletion strains, locus YMR125W, strain sto1, stronger effect = lower value 1.02 | S. cerevisiae deletion strains, locus YMR129W, stronger effect = lower value 0.985 | S. cerevisiae deletion strains, locus YMR205C, strain PFK2, stronger effect = lower value 1.01 | S. cerevisiae deletion strains, locus YMR223W, strain ubp8, stronger effect = lower value 0.991 | S. cerevisiae deletion strains, locus YMR231W, strain pep5, stronger effect = lower value 0.979 | S. cerevisiae deletion strains, locus YMR263W, strain SAP30, stronger effect = lower value 0.969 | S. cerevisiae deletion strains, locus YMR307W, strain GAS1, stronger effect = lower value 1.05 | S. cerevisiae deletion strains, locus YNL067W, strain RPL9B, stronger effect = lower value 0.996 | S. cerevisiae deletion strains, locus YNL071W, strain lat1, stronger effect = lower value 0.999 | S. cerevisiae deletion strains, locus YNL128W, strain TEP1, stronger effect = lower value 0.971 | S. cerevisiae deletion strains, locus YNL153C, strain GIM3, stronger effect = lower value 0.985 | S. cerevisiae deletion strains, locus YNL209W, strain ssb2, stronger effect = lower value 0.992 | S. cerevisiae deletion strains, locus YNL233W, strain BNI4, stronger effect = lower value 1 | S. cerevisiae deletion strains, locus YNL248C, strain rpa49, stronger effect = lower value 0.984 | S. cerevisiae deletion strains, locus YNL250W, strain rad50, stronger effect = lower value 0.97 | S. cerevisiae deletion strains, locus YNL271C, strain bni1, stronger effect = lower value 0.979 | S. cerevisiae deletion strains, locus YNL298W, strain CLA4, stronger effect = lower value 0.968 | S. cerevisiae deletion strains, locus YNL307C, strain MCK1, stronger effect = lower value 0.991 | S. cerevisiae deletion strains, locus YNL322C, strain KRE1 (second series), stronger effect = lower value 0.985 | S. cerevisiae deletion strains, locus YNR049C, strain mso1, stronger effect = lower value 0.985 | S. cerevisiae deletion strains, locus YNR052C, strain pop2, stronger effect = lower value 0.98 | S. cerevisiae deletion strains, locus YOL006C, strain TOP1, stronger effect = lower value 0.959 | S. cerevisiae deletion strains, locus YOL012C, strain htz1 1.13 | S. cerevisiae deletion strains, locus YOL147C, strain pex11, stronger effect = lower value 0.987 | S. cerevisiae deletion strains, locus YOR001W, strain rrp6, stronger effect = lower value 0.919 | S. cerevisiae deletion strains, locus YOR061W, strain CKA2, stronger effect = lower value 0.966 | S. cerevisiae deletion strains, locus YOR069W, strain VPS5, stronger effect = lower value 0.992 | S. cerevisiae deletion strains, locus YOR070C, strain gyp1, stronger effect = lower value 1 | S. cerevisiae deletion strains, locus YOR080W, strain dia2, stronger effect = lower value 0.963 | S. cerevisiae deletion strains, locus YOR083W, strain WHI5, stronger effect = lower value 1.04 | S. cerevisiae deletion strains, locus YOR106W, strain vam3, stronger effect = lower value 1.03 | S. cerevisiae deletion strains, locus YOR136W, strain idh2, stronger effect = lower value 0.974 | S. cerevisiae deletion strains, locus YOR144C, strain elg1, stronger effect = lower value 0.989 | S. cerevisiae deletion strains, locus YOR184W, strain ser1, stronger effect = lower value 0.966 | S. cerevisiae deletion strains, locus YOR265W, strain rbl2, stronger effect = lower value 0.951 | S. cerevisiae deletion strains, locus YOR270C, strain vph1, stronger effect = lower value 0.879 | S. cerevisiae deletion strains, locus YOR290C, strain snf2, stronger effect = lower value 1.05 | S. cerevisiae deletion strains, locus YOR316C, strain cot1, stronger effect = lower value 0.982 | S. cerevisiae deletion strains, locus YPL051W, strain arl3, stronger effect = lower value 0.995 | S. cerevisiae deletion strains, locus YPL055C, strain LGE1, stronger effect = lower value 0.964 | S. cerevisiae deletion strains, locus YPL078C, strain atp4, stronger effect = lower value 1.05 | S. cerevisiae deletion strains, locus YPL106C, strain sse1, stronger effect = lower value 1.03 | S. cerevisiae deletion strains, locus YPL240C, strain hsp82, stronger effect = lower value 0.986 | S. cerevisiae deletion strains, locus YPR119W, strain clb2, stronger effect = lower value 0.983 | S. cerevisiae deletion strains, locus YPR141C, strain kar3, stronger effect = lower value 0.984 | S. cerevisiae deletion strains, locus YPR163C, strain tif3, stronger effect = lower value 0.989 | S. cerevisiae deletion strains, locus YPR167C, strain met16, stronger effect = lower value 0.984 | S. cerevisiae deletion strains, strain wtn01, stronger effect = lower value 0.94 | S. cerevisiae strains, strain wild type, stronger effect = lower value 0.993
